Screens deposited in PubChem by Broad Institute.
RAD54 inh: inhibitors of human RAD54 branch migration. Q92698. RAD54 Holliday junction branch migration, FAM/BHQ fluorescence. inhibition, % at 10.4 µM. 360,000 tested, 0.14% active;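 active means mean normalized replicate activity at least 40 and at least half of replicates scoring 40 or more; inconclusive means only one of the two criteria met; inactive means mean below 40 and under half of replicates reaching 40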;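 further: 0% = median of neutral control wells and 100% = median of positive control wells; inhibitors cause a drop in the FAM fluorescence signal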
AF4-AF9 inh: inhibitors of human MLL-AF4/AF9 interaction; AlphaScreen, biotin-AF4 peptide binding to FLAG-AF9; inhibition, % at 10 µM; 350,000 tested, 0.47% active; AID 651704;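 active means every replicate reaching a set inhibition limit, whatever the replicate mean, cut at about 25% in these data; inconclusive means mean inhibition reaches that limit but some replicates miss it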;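 further: 0% = plate neutral control median and 100% = total signal loss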
DENV2 CPE rescue: protects cells from dengue virus 2 cytopathic effect; DENV2-infected cells, cytopathic effect rescue, plate reader; CPE inhibition, % at 9.99 µM; 350,000 tested, 1.7% active; AID 651640; in the data active means CPE inhibition above about 20%, passing the limit was not always enough; inconclusive means no clear call, values can overlap the other calls; tested in BHK-21 cells;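 further: 0% = median of neutral control wells and 100% = median of positive control wells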
RAD52 anneal inh: RAD52 (human) annealing inhibition; P43351; recombinant RAD52 DNA annealing, FRET fluorescence; inhibition, % at 18.7 µM; 360,000 tested, 0.46% active; AID 651710;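 active means every replicate showing at least 50% inhibition; inconclusive means mean inhibition at least 50% but not in every replicate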
dFosB act: mouse delta FosB homodimer activation | P13346 | purified delta FosB, TAMRA-CDK5 oligo fluorescence polarization; percent of positive-control signal above neutral wells | activation, % at 25 µM | 340,000 tested, 0.99% active | AID 493131;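 active means mean activation above about 17%, with every replicate also reaching it, limit read from the data, passing the limit was not always enough; inconclusive means only one of the two conditions met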
Target sequence (P13346 whole entry, looked up): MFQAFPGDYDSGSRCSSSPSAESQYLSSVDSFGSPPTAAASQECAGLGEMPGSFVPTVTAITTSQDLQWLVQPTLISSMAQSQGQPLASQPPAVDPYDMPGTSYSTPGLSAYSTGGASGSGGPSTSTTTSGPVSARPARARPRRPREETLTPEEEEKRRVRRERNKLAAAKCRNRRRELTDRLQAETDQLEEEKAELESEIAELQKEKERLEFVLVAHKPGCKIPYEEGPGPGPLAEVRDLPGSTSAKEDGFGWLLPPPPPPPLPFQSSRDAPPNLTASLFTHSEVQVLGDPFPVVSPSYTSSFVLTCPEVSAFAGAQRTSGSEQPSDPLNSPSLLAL
INS-1E GSIS act: primary screen for activators of insulin secretion dependent on glucose, INS-1E cells, GLuc reporter luminescence. INS-1E GLuc reporter insulin secretion, 2-3 h. 370,000 tested, 0.61% active. activation, % at 16.6 µM;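 active means lowest replicate activation of at least 40%, so every replicate reaches that level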;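 further: 0% = median of neutral control wells and 100% = median of IBMX positive control wells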
* hit, by the source's call; ? = inconclusive; / = no result shown; + = active, no number; ! = not confirmed by another sample. Compounds with a hit are over-represented: about 3.1% of the library has one in this group of screens.

SMILES | RAD54 inh | AF4-AF9 inh | DENV2 CPE rescue | RAD52 anneal inh | dFosB act | INS-1E GSIS act
C[C@H]1CCCCO[C@H](CN(C)C(=O)Nc2ccc3c(c2)OCO3)[C@@H](C)CN([C@@H](C)CO)C(=O)c2cc(NS(=O)(=O)c3ccc(Cl)cc3)ccc2O1 | -5 | -6 | 52* | -33 | / | -9
Nc1[nH]c(C(=O)c2ccccc2)c(-c2c(F)cccc2F)c1C(=O)c1ccc(Cl)c(Cl)c1 | / | -1 | -11 | -5 | / | 177*
CO[C@@H]1CN(C)C(=O)c2ccc(NC(=O)C3CCCC3)cc2OC[C@@H](C)N(CC2CC2)C[C@H]1C | 8 | 1 | 1 | 12 | / | -11
C[C@H](CO)N1C[C@H](C)[C@H](CN(C)S(C)(=O)=O)OCCCC[C@H](C)Oc2ccc(NS(=O)(=O)c3cn(C)cn3)cc2C1=O | -11 | -1 | 0 | -2 | / | 3
Cc1nc(NC(=O)c2ccc(-c3cc4ccccc4oc3=O)cc2)ccc1Br | / | / | / | / | 4 | 9
CO[C@@H]1CN(C)C(=O)c2ccc(NC(=O)Nc3cccc(F)c3)cc2OC[C@@H](C)N(C(=O)Nc2c(C)noc2C)C[C@H]1C | 4 | 0 | 63* | -22 | / | -3
CCCNC(=O)N1CCC2(CC1)CN(C(=O)CC)[C@@H](CO)c1c2c2ccc(OC)cc2n1C | / | -13 | -3 | 14 | / | 2
C[C@@H]1CCCCO[C@@H](CN(C)Cc2ccncc2)[C@@H](C)CN([C@H](C)CO)C(=O)c2cc(N(C)C)ccc2O1 | / | / | / | / | / | 5
COc1ccc2c3c([nH]c2c1)[C@@H](CO)N(Cc1nccs1)CC31CCN(C(=O)C2CCC2)CC1 | / | -3 | 3 | -31 | / | -2
CCc1nn2c(=O)cc(COc3ccc(NC(=O)c4ccco4)cc3)nc2s1 | -16 | -1 | 0 | -35 | -11 | 2
COc1ccc(Nc2cc(C)c3cc([N+](=O)[O-])ccc3n2)cc1 | -1 | 6 | 28* | 9 | -8 | -12
CCN1CCN(C(=O)/C=C/c2ccc(OC)c(OC)c2)CC1 | 9 | 2 | 20* | -7 | 1 | 5
CC(=O)Nc1ccc(C(=O)CCl)cc1 | -5 | / | 27* | -10 | 3 | 6
Cc1ccc(S(=O)(=O)Nc2ccc3c(c2)C(=O)N([C@@H](C)CO)C[C@@H](C)[C@H](CN(C)S(=O)(=O)c2ccc(Cl)cc2)OCCCC[C@@H](C)O3)cc1 | -3 | / | 83* | / | / | -6
O=[N+]([O-])c1ccc(/C=N/n2c(-c3cccnc3)n[nH]c2=S)cc1 | -6 | / | / | / | 3 | 1
O=C(c1cccs1)N(Cc1ccc(Cl)cc1)C1CCS(=O)(=O)C1 (stereo unspecified) | -1 | -1 | -1 | -4 | -1 | 48*
COc1cccc2oc3ccc(C#CC4(N)CCCCC4)cc3c(=O)c12 | 51* | 5 | 3 | -2 | -19 | -3
COc1ccc(NC(=O)Nc2ccc3c(c2)C(=O)N([C@H](C)CO)C[C@H](C)[C@@H](CN(C)Cc2ccccc2)O3)cc1 | -2 | 0 | 43* | 3 | / | 2
CCC(=O)N1CC2(CN(Cc3ccc(Cl)cc3)C2)c2c(n(C)c3cc(OC)ccc23)[C@H]1CO | / | 29* | 8 | -8 | / | -7
C[C@H](CO)N1C[C@H](C)[C@H](CN(C)C(=O)Nc2ccccc2)Oc2ccc(NC(=O)Cc3ccccc3)cc2C1=O | 5 | -1 | 8 | 12 | / | -11
COc1cccc(-c2ccc3c(c2)[C@@H]2[C@@H](CCN2S(=O)(=O)c2ccccc2C)[C@H](CO)N3C)c1 | -2 | -2 | 28* | 1 | / | 14
COC(=O)c1sc(NC(=O)/C=C/c2ccc(C)cc2)nc1C | / | / | / | / | 2 | 67*
O=C(Nc1ccc(C(F)(F)F)cc1)N1C[C@@H]2N[C@H](C1)C2c1ccc(/C=C/c2ccccc2)cc1 (stereo partly specified) | / | -4 | 1 | 65* | / | +
COC(=O)C1=C(C)N(Cc2ccc(Br)cc2)C(=S)NC1c1cccc(Br)c1 (stereo unspecified) | / | / | 42* | -4 | / | -27
CCOc1ccccc1NC(=O)CSc1ccc(-c2ccco2)nn1 | -4 | -4 | ? | -23 | -9 | 61*
SMILES | RAD54 inh | AF4-AF9 inh | DENV2 CPE rescue | RAD52 anneal inh | dFosB act | INS-1E GSIS act
CC(NC(=O)COC(=O)c1ccccc1Nc1ccccc1)c1ccccc1 (stereo unspecified) | -4 | / | / | / | 4 | 85*
CCOC(=O)c1cc2sccc2n1CC(=O)Nc1ccc(OC)cc1OC | 3 | -47 | -5 | -2 | -1 | -13
C[C@@H]1CCCCO[C@@H](CN(C)Cc2ccccc2)[C@@H](C)CN([C@H](C)CO)C(=O)c2cc(NC(=O)Nc3cccc4ccccc34)ccc2O1 | -12 | -14 | 21*! | -24 | / | -20
CCCN(C)C[C@@H]1OCCCC[C@H](C)Oc2ccc(NC(=O)Nc3ccc(F)cc3)cc2C(=O)N([C@H](C)CO)C[C@@H]1C | 4 | 6 | -4 | 53* | / | -13
O=c1c(OC2OC(CO)C(O)C(O)C2O)c(-c2ccc(O)c(O)c2)oc2cc(O)cc(O)c12 (stereo unspecified) | 14 | -3 | / | 1 | 9 | -3
Cc1cc(C(=O)OCC(=O)Nc2c(Cl)cccc2Cl)c(C)o1 | -5 | -1 | -3 | 0 | 22* | 12
COc1ccc(-c2ccc([C@@H]3[C@H]4CN(C(=O)C5CC5)CC(=O)N4[C@H]3CO)cc2)cc1 | / | -3 | 31* | 9 | / | -1
COc1ccc(S(=O)(=O)Nc2ccc3c(c2)C(=O)N([C@@H](C)CO)C[C@H](C)[C@H](CN(C)S(=O)(=O)c2ccc(Cl)cc2)OCCCC[C@H](C)O3)cc1 | 5 | -2 | 25* | 1 | / | -3
CN(C(=O)CSc1nnc(-c2cccs2)n1C1CC1)C1CCS(=O)(=O)C1 (stereo unspecified) | -14 | 1 | 37* | 5 | -3 | -22
CCCC#Cc1cnc2c(c1)C(=O)N([C@@H](C)CO)C[C@H](C)[C@H](CN(C)C(=O)c1cccc(F)c1)O2 | -5 | -5 | 27* | -6 | / | -3
COc1ccc(S(=O)(=O)N(C)C[C@H]2Oc3c(NS(=O)(=O)c4ccc(Cl)cc4)cccc3C(=O)N([C@H](C)CO)C[C@H]2C)cc1 | 16 | / | ? | / | / | -18
C[C@@H]1CN([C@@H](C)CO)C(=O)c2cccc(NC(=O)c3ccncc3)c2O[C@H]1CN(C)Cc1ccc(Oc2ccccc2)cc1 | -6 | 3 | 0 | -16 | / | /
COC1CCN(Cc2c(C(=O)N3C[C@@H](C)O[C@@H](C)C3)nc3ccc(Cl)cn23)CC1 | -13 | 0 | -1 | -1 | -6 | 16
